PolyA inh: inhibitors of polyadenylation in S. cerevisiae; S. cerevisiae SKY197-pL101 polyadenylation reporter, beta-gal luminescence; efflux-impaired pdr1/pdr3 knockout yeast; score 100 = 6 SD above DMSO; 0.02% of 300,000 active; activity score, % at 12 µM;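 active = lowest replicate activity score at least 50, where 100 means six control SD above control mean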;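 also: yeast exposed to compound for 9 h at 30 °C; higher score means more reporter readthrough which indicates perturbed polyadenylation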
AHR activator: activators of human aryl hydrocarbon receptor; P35869; AHR-responsive luciferase reporter cells, luminescence; activation, % at 5 µM; 2.5% of 320,000 active; AID 2796; in the data active = activation above about 47%;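 also: 0% = vehicle wells and 100% = reference agonist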
p-CIP stab down: compounds decreasing mouse p/CIP protein stability | F442A p/CIP-EGFP cells, EGFP fluorescence, 16 h | Q05BA5 | 0.01% of 290,000 active | decrease of EGFP signal, % at 10 µM;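 active = EGFP signal decrease of at least 30% at 10 µM or well 3 SD below plate mean, unless failing retest; inactive = the rest, including hits failing retest or dose response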
Target sequence (Q05BA5 1-1403): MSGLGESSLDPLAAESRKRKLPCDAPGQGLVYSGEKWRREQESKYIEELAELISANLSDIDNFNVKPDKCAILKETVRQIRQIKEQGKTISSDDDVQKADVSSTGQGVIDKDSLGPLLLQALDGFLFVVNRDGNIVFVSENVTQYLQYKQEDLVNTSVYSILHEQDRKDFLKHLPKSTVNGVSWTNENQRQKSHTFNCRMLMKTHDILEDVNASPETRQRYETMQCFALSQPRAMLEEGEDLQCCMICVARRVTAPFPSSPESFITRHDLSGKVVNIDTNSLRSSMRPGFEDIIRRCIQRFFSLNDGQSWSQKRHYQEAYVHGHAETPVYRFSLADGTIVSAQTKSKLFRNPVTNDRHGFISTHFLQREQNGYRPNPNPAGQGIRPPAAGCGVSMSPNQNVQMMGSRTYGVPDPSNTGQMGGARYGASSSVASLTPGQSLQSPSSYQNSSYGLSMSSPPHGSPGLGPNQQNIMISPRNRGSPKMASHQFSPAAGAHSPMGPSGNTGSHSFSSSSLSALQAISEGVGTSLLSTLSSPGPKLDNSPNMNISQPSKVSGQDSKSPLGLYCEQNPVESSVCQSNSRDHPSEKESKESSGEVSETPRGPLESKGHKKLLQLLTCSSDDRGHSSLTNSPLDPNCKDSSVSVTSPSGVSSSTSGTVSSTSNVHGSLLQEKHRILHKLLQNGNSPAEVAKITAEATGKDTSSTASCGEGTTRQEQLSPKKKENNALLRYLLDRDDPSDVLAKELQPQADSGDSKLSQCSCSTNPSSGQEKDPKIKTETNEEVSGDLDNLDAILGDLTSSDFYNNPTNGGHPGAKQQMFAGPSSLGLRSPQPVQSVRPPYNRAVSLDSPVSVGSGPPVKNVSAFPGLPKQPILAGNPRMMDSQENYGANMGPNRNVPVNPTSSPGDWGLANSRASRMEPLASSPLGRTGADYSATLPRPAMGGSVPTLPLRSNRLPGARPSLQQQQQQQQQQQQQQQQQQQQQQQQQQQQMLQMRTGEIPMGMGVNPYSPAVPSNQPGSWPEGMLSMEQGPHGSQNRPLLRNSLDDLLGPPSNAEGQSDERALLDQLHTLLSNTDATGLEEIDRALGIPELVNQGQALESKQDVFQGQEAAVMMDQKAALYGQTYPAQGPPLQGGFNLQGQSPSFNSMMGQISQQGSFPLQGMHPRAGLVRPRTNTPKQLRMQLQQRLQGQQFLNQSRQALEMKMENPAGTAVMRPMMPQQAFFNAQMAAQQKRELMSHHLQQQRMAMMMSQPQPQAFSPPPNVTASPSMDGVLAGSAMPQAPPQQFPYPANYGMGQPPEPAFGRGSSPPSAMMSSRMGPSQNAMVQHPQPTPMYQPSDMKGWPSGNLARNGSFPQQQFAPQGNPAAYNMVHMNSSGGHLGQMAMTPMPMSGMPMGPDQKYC
HIF activator: HIF pathway transcriptional activation. U2OS HRE-luciferase reporter, luminescence; normalized: DMSO 0%, desferrioxamine 100%. 0.32% of 300,000 active. activation, % at 7.5 µM (by protocol). AID 1910;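 active = mean activation of at least 10% of the iron chelator positive control signal, with at least half of replicates also reaching 10%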
Platelet DG rel: modulates dense granule release in human platelets; AID 1663; 0.22% of 300,000 active; human platelet-rich plasma, SFLLRN dense granule ATP release, luminescence; inhibition, %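 (compounds screened at 7.5 µM in platelet-rich plasma)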;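 active = mean replicate score, as percent of positive control, at or above 50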
AHR act confirm: human AHR activation, confirmation; 87% of 2,300 active; human cells, AHR-responsive luciferase reporter, luminescence; shares compounds with AHR activator; activation, % at 9 µM; in the data active = activation above about 49%;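 also: HepG2 hepatoma cells carrying a DRE-driven firefly luciferase reporter; 0% = vehicle wells and 100% = reference agonist wells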
PXR act counter: counter-screen for AHR activators: human PXR activators | activation, % at 11.6 µM | 88% of 2,300 active | cell-based PXR reporter, luciferase luminescence | shares compounds with AHR activator; in the data active = activation above about 11%;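 also: human hepatoma DPX-2 cells expressing full-length human PXR; 0% = DMSO and 100% = reference agonist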
* marks the source's active call; other numbers are inactive results; nt = no result given. Compounds with a hit are over-represented: about 2.8% of the library has one in this group of screens.

SMILES	PolyA inh	AHR activator	p-CIP stab down	HIF activator	Platelet DG rel	AHR act confirm	PXR act counter
Clc1cccc2sc(N3CCN(c4ccccc4)CC3)nc12	0	122*	2	nt	1	112*	17*
Cn1ncc(Cl)c1C(=O)Nc1cccc(Cl)c1	4	84*	-10	2	13	106*	23*
CC(C)[C@H](NC(=O)c1ccco1)C(=O)Nc1ccc(OC(F)F)cc1	-19	3	-17	0	nt	nt	nt
Cc1cc(=O)[nH]c(N/N=C/c2cccc(Br)c2)n1	8	22	-10	1	0	nt	nt
OCCC1CN(Cc2ccccc2-c2ccco2)CCN1C1CCCC1 (stereo unspecified)	8	0	-3	0	-3	nt	nt
COc1ccccc1C(=O)Nc1ccc2c(c1)OCO2	2	146*	-5	2	21	147*	53*
C/C(=N/Nc1ccc(F)cc1)c1ccc(Cl)s1	-5	84*	6	0	-2	68*	nt
CC(=O)Nc1ccc(C(=O)OCCc2ccccc2)cc1	-13	-3	-2	-13	4	nt	nt
COc1cccc(S(=O)(=O)NCc2ccc(C(=O)N3CCN(C)CC3)cc2)c1	2	nt	6	0	-1	nt	nt
Cc1nnc(N2C(=O)c3cccc4c([N+](=O)[O-])ccc(c34)C2=O)s1	-7	87*	4	0	17	100*	nt
CCN(CC)c1ccc(/C=N/N(c2ccccc2)c2ccccc2)c(O)c1	0	94*	-7	0	-7	90*	97*
Fc1ccc(-[n+]2nc(Nc3ccccc3)sc2-c2cccc(Cl)c2Cl)cc1	0	113*	0	2	-9	11	92*
O=c1[nH]c(-c2ccncc2)nc2ccccc12	3	14	-3	-1	-3	nt	nt
CC1CC1c1ccc(/C=C(\C#N)C(=O)Nc2ccc(Cl)cc2)o1 (stereo unspecified)	20	90*	6	-7	4	44	45*
CN1C(=S)SC(N(O)C(=O)Nc2ccccc2)C1(C)C (stereo unspecified)	13	10	8	0	7	nt	nt
CC(=O)Oc1ccc(-c2cc3c(OC(C)=O)cc(OC(C)=O)cc3oc2=O)cc1	8	4	nt	0	58*	nt	nt
Cc1cc(C2=CC(=O)C[C@H](c3ccc4c(c3)OCO4)C2)ccc1F	nt	79*	nt	nt	nt	nt	nt
Cn1/c(=N/NC(=O)c2cccc(OC(F)F)c2)sc2ccccc21	7	118*	6	0	7	110*	119*
COc1ccccc1-c1noc(-c2ccccc2)n1	-21	122*	7	3	12	101*	26*
CCc1nc(N=C(N)N)nc2ccccc12	-10	14	-2	-1	-7	nt	nt
Cn1ncc(Cl)c1C(=O)Nc1ccc(Cl)cn1	-5	143*	6	2	1	129*	29*
CCOc1cccc2sc(NC(=O)c3ccc(Br)s3)nc12	1	97*	-1	1	27	20	13*
O=C(Nc1ccc2c(c1)CCC2)Nc1ccc2c(c1)OCO2	12	85*	7	4	-3	52*	43*
Cc1ccc(C(CC(=O)N2CCCC2)c2ccccc2)c(O)c1 (stereo unspecified)	1	nt	-7	0	4	nt	nt
Cc1occc1C(=O)N/N=C/C=C/c1ccc(N(C)C)cc1	17	19	-6	3	-2	nt	nt
COC(=O)CN(C#N)c1nc(NC(C)C)nc(NC(C)C)n1	8	1	-6	0	2	nt	nt
O=C(CSc1ccc2ccccc2n1)c1ccc2c(c1)OCO2	-32	103*	0	1	-4	27	24*
Cc1ccc(-c2cc(=O)c3cc(F)ccc3[nH]2)cc1	-5	22	-5	2	-7	nt	nt
Cc1c(C2(O)CCCCC2)[nH]c2ccc(C(F)(F)F)cc12	nt	80*	nt	nt	nt	81*	44*
O=C(Nc1ccccc1-c1nc2ccccc2s1)c1ccco1	-2	38	-4	0	-5	nt	nt

Compound activity from PubChem BioAssay.
